We go through 8 compounds from PubChem BioAssay (NCI).

What all share (test): NCI-60 one-dose screen, 48 h (100 = growth as untreated, 0 = no growth, -100 = all killed)
For one experiment, the system named is HCT-15 colon. To be noted: 10 µM unless noted.
The test system of a further experiment is HT29 colon. As to conditions: 10 µM unless noted.
A further experiment concerns SNB-75 CNS. To be noted: 10 µM unless noted.
For a further experiment, the system named is SNB-19 CNS. As to conditions: 10 µM unless noted.
A further experiment relates to U251 CNS. To be noted: 10 µM unless noted.
The subject of the next experiment is PC-3 prostate. As to conditions: 10 µM unless noted.
The next experiment concerns SK-MEL-5 melanoma. To be noted: 10 µM unless noted.
The test system of another experiment is UACC-62 melanoma. To be noted: 10 µM unless noted.
Another experiment deals with LOX IMVI melanoma. To be noted: 10 µM unless noted.
In another experiment the test system is SK-MEL-28 melanoma. To be noted: 10 µM unless noted.
The test system of another experiment is SK-MEL-2 melanoma. As to conditions: 10 µM unless noted.
In a further experiment the test system is SN12C renal. As to conditions: 10 µM unless noted.
The next experiment concerns UO-31 renal. To be noted: 10 µM unless noted.
In another experiment the test system is TK-10 renal. As to conditions: 10 µM unless noted.
Another experiment has as its system ACHN renal. To be noted: 10 µM unless noted.
The next experiment has as its system CAKI-1 renal. To be noted: 10 µM unless noted.
Another experiment has as its system A498 renal. To be noted: 10 µM unless noted.
The subject of a further experiment is MOLT-4 leukemia. To be noted: 10 µM unless noted.
The next experiment concerns CCRF-CEM leukemia. As to conditions: 10 µM.

About 83,000 compounds went through this panel and 20% of them were active in at least one assay; those are over-represented in the sample as a whole.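 Single-concentration screen, 48 h exposure, 96-well plates. Endpoint: percent growth. Below 10 = active.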 Values without a mark were called inactive. Calls of active or inactive are those of the source.

In the case of `CCn1cnc(C[C@H](NC(=O)[C@@H](NC(=O)Nc2cc(C(F)(F)F)cc(C(F)(F)F)c2)C(C)(C)C)C(=O)OC)c1`, the growth with HCT-15 colon was -68% [100 µM] (active); with HT29 colon, -82.9% [100 µM] (active); in the experiment with SNB-75 CNS, -98.8% [100 µM] (active); in the experiment with SNB-19 CNS it was -98.2% [100 µM] (active); in the experiment with U251 CNS, -94.5% [100 µM] (active); in the experiment on PC-3 prostate it was -91.2% [100 µM] (active). Besides, the growth in the experiment with SK-MEL-5 melanoma was -98% [100 µM] (active); in the experiment with UACC-62 melanoma, -98.7% [100 µM] (active); in the experiment with LOX IMVI melanoma, -87.4% [100 µM] (active); with SK-MEL-28 melanoma it was -96% [100 µM] (active); in the experiment with SK-MEL-2 melanoma, -91% [100 µM] (active); in the experiment on SN12C renal, -96.2% [100 µM] (active). Also, the growth in the experiment on UO-31 renal is -94.1% [100 µM] (active); with TK-10 renal, -97.6% [100 µM] (active); with ACHN renal, -95.8% [100 µM] (active); in the experiment with CAKI-1 renal it was -96% [100 µM] (active); in the experiment on A498 renal it was -91.6% [100 µM] (active); in the experiment with MOLT-4 leukemia it was -49% [100 µM] (active).

As to `CC(C)OCC1CO1` (stereo not given), the growth in the experiment with HCT-15 colon is 100%; with HT29 colon it was 103%; in the experiment with SNB-75 CNS, 92.7%; in the experiment on SNB-19 CNS, 99.7%; with U251 CNS it was 102%; in the experiment with PC-3 prostate, 106%. The growth with SK-MEL-5 melanoma was 108%; in the experiment on UACC-62 melanoma, 98.9%; in the experiment with LOX IMVI melanoma, 113%; with SK-MEL-28 melanoma, 110%; in the experiment with SK-MEL-2 melanoma, 123%; in the experiment with SN12C renal it was 109%. Moreover, the growth in the experiment with UO-31 renal was 95.8%; in the experiment with TK-10 renal, 107%; in the experiment on ACHN renal, 98.7%; in the experiment with CAKI-1 renal, 97.9%; with A498 renal, 117%; in the experiment with MOLT-4 leukemia, 110%.

With `O=C(CCl)NC1c2ccccc2Oc2ccccc21`, the growth with HCT-15 colon is 50.8%; with HT29 colon it was 80.5%; in the experiment on SNB-75 CNS, 74.5%; in the experiment on SNB-19 CNS it was 94.3%; with U251 CNS, 47.7%; with PC-3 prostate it was 80.7%. The growth with SK-MEL-5 melanoma is 73.8%; in the experiment on UACC-62 melanoma it was 68.1%; in the experiment with LOX IMVI melanoma, -1.57% (active); in the experiment with SK-MEL-28 melanoma, 92%; in the experiment on SK-MEL-2 melanoma it was 63%; in the experiment on SN12C renal, 81.1%. Also, the growth with UO-31 renal was 92.1%; in the experiment on TK-10 renal, 84.4%; with ACHN renal, 72.4%; with CAKI-1 renal, 64.6%; with A498 renal, 97.3%; in the experiment with MOLT-4 leukemia, 62.6%.

Take `O=C(OCC1CC2(Cl)C(Cl)=C(Cl)C1(Cl)C2(Cl)Cl)C1C(C(=O)OCC2CC3(Cl)C(Cl)=C(Cl)C2(Cl)C3(Cl)Cl)C2(Cl)C(Cl)=C(Cl)C1(Cl)C2(Cl)Cl` (stereo not given): the growth was 99.9% in the experiment with HCT-15 colon; 99.6% in the experiment on HT29 colon; 97.8% in the experiment on SNB-75 CNS; 106% in the experiment with SNB-19 CNS; 99.2% in the experiment with U251 CNS; 105% with PC-3 prostate. Further, the growth in the experiment on SK-MEL-5 melanoma was 104%; in the experiment with UACC-62 melanoma, 107%; in the experiment with LOX IMVI melanoma, 122%; in the experiment on SK-MEL-28 melanoma it was 112%; with SK-MEL-2 melanoma, 111%; in the experiment with SN12C renal, 105%. In addition, the growth in the experiment on UO-31 renal was 91.8%; in the experiment with TK-10 renal it was 105%; in the experiment with ACHN renal, 95.6%; with CAKI-1 renal it was 90.8%; with A498 renal, 117%; with MOLT-4 leukemia it was 85%.

Take `CCCCCCCCCCCCOC(=N)N(C)C`: the growth with HCT-15 colon was 96.7%; with HT29 colon, 102%; in the experiment on SNB-75 CNS it was 85.8%; in the experiment on SNB-19 CNS it was 96.1%; in the experiment with U251 CNS it was 94.8%; in the experiment on PC-3 prostate it was 91.4%. The growth with SK-MEL-5 melanoma is 109%; in the experiment on UACC-62 melanoma, 93.9%; with LOX IMVI melanoma, 74.2%; in the experiment with SK-MEL-28 melanoma it was 106%; in the experiment with SK-MEL-2 melanoma it was 95.8%; with SN12C renal it was 101%. In addition, the growth with UO-31 renal was 91%; in the experiment on TK-10 renal, 94%; with ACHN renal, 93.6%; in the experiment with CAKI-1 renal it was 80.7%; in the experiment on A498 renal, 103%; in the experiment with MOLT-4 leukemia, 93.5%.

As for `CC(O)CN(CCO)CCN(CCO)CC(C)O` (stereo not given), the growth is 101% in the experiment on HCT-15 colon; 100% in the experiment with HT29 colon; 98.7% with SNB-75 CNS; 105% in the experiment with SNB-19 CNS; 106% in the experiment with U251 CNS; 106% in the experiment with PC-3 prostate. Moreover, the growth in the experiment on SK-MEL-5 melanoma is 106%; in the experiment on UACC-62 melanoma, 101%; in the experiment on LOX IMVI melanoma, 98%; in the experiment with SK-MEL-28 melanoma, 106%; in the experiment with SK-MEL-2 melanoma, 114%; in the experiment with SN12C renal, 104%. For the same compound, the growth in the experiment with UO-31 renal was 99.6%; in the experiment with TK-10 renal, 103%; in the experiment with ACHN renal it was 102%; with CAKI-1 renal it was 95.1%; in the experiment on A498 renal, 112%; in the experiment with MOLT-4 leukemia it was 100%.

With `O=CN/N=C/c1ccc(Cl)c([N+](=O)[O-])c1`, the growth was 47.3% in the experiment on HCT-15 colon; 6.89% (active) in the experiment with HT29 colon; 62.2% in the experiment with SNB-75 CNS; 32.5% with SNB-19 CNS; 11.9% in the experiment with U251 CNS; 1.87% (active) with PC-3 prostate. For the same compound, the growth in the experiment on SK-MEL-5 melanoma is 14.2%; in the experiment with UACC-62 melanoma, 18%; with LOX IMVI melanoma it was 17%; with SK-MEL-28 melanoma it was 43%; in the experiment on SK-MEL-2 melanoma, 41.1%; in the experiment on SN12C renal, 21.2%. Moreover, the growth in the experiment with UO-31 renal is 80.1%; in the experiment on TK-10 renal, 8.5% (active); in the experiment with ACHN renal, 44.2%; in the experiment on CAKI-1 renal, 41.1%; in the experiment with A498 renal it was 56%; in the experiment with CCRF-CEM leukemia it was 15.3%. The growth in the experiment on MOLT-4 leukemia is 20.6%.

For `CCCCCCCCCCCCCCCCNC(=S)N/N=C/c1ccc(OC)cc1`, the growth with HCT-15 colon was 108%; in the experiment on HT29 colon it was 102%; in the experiment with SNB-75 CNS it was 113%; in the experiment with SNB-19 CNS, 99.8%; with U251 CNS, 97.9%; with PC-3 prostate, 88.5%. Further, the growth in the experiment with SK-MEL-5 melanoma is 99.9%; in the experiment with UACC-62 melanoma, 93.2%; in the experiment with LOX IMVI melanoma, 108%; with SK-MEL-28 melanoma, 109%; in the experiment with SK-MEL-2 melanoma it was 107%; in the experiment with SN12C renal, 93.5%. Besides, the growth in the experiment with UO-31 renal was 78%; in the experiment on TK-10 renal, 110%; in the experiment with ACHN renal, 104%; in the experiment on CAKI-1 renal, 92%; in the experiment on A498 renal it was 113%; in the experiment on MOLT-4 leukemia, 106%.
